According to PubChem BioAssay (NCI):
The panel holds about 83,000 compounds, 20% with a hit somewhere; the sample as a whole holds those more often.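 Cells were grown in 96-well plates and exposed to the test compound at a single concentration for 48 hours; results are reported as percent growth, with values below 10 considered active.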 Calls of active or inactive are those of the source.

Columns and labels:
Assay in all cases: NCI-60 one-dose screen, 48 h (100 = growth as untreated, 0 = no growth, -100 = all killed)
Settings in all cases: 10 µM unless noted
T-47D breast = system: T-47D breast
BT-549 breast = system: BT-549 breast
MDA-MB-435 melanoma = system: MDA-MB-435 melanoma
SW-620 colon = system: SW-620 colon
MCF7 breast = system: MCF7 breast
HCT-116 colon = system: HCT-116 colon
HCC-2998 colon = system: HCC-2998 colon
KM12 colon = system: KM12 colon
MDA-MB-468 breast = system: MDA-MB-468 breast

Measured: growth

Nc1nc(-c2ccccc2)c(N=Nc2ccc([N+](=O)[O-])cc2Cl)s1
inactive: T-47D breast 40.7% | BT-549 breast 82.9% | MDA-MB-435 melanoma 87.1% | SW-620 colon 90.3% | MCF7 breast 68.1% | HCT-116 colon 70.1% | HCC-2998 colon 99.9% | KM12 colon 90.4% | MDA-MB-468 breast 55.8%

Nc1cccc(SCc2cc3ccccc3[nH]c2=O)c1
inactive: T-47D breast 33.3% | BT-549 breast 46.7% | MDA-MB-435 melanoma 30.5% | SW-620 colon 23.5% | MCF7 breast 37.4% | HCT-116 colon 50.3% | HCC-2998 colon 26.8% | MDA-MB-468 breast 45.9%
active: KM12 colon 0.625%

COc1ccc(/C=C2\C(=N)N=C(SCc3nc4ccccc4[nH]3)NC2=O)cc1
inactive: T-47D breast 87.9% | BT-549 breast 106% | MDA-MB-435 melanoma 105% | SW-620 colon 98.8% | MCF7 breast 99.1% | HCT-116 colon 105% | HCC-2998 colon 116% | KM12 colon 105% | MDA-MB-468 breast 119%

COc1cc(-c2nc3ccc(C)cc3[nH]2)ccc1OCc1nnc(-c2ccc(Br)cc2)o1
inactive: BT-549 breast 23.8% | MDA-MB-435 melanoma 46.1% | SW-620 colon 35.5% | MCF7 breast 12.8% | HCT-116 colon 11.5% | HCC-2998 colon 58.7% | KM12 colon 37.7%
active: T-47D breast -14.6% | MDA-MB-468 breast -34.3%

CN(C)c1ccnc(CNCCSC2(c3ccc(C(F)(F)F)cc3)c3ccccc3C=Cc3ccccc32)c1
active: T-47D breast -60.8% | BT-549 breast -6.19% | MDA-MB-435 melanoma -78.3% | SW-620 colon -82.8% | MCF7 breast -89.2% | HCT-116 colon -37.8% | HCC-2998 colon -93.9% | KM12 colon -31.5% | MDA-MB-468 breast -57.7%

COc1ccc(C(=O)/C=C/c2ccc(OCc3ccc(F)cc3)c(OC)c2)cc1OC
inactive: T-47D breast 26.8% | HCC-2998 colon 16.8% | KM12 colon 14%
active: BT-549 breast -1.79% | MDA-MB-435 melanoma 7.77% | SW-620 colon 7.65% | MCF7 breast 7.56% | HCT-116 colon 8.63% | MDA-MB-468 breast 8.91%

S=c1c2ccccc2nc2n1CCc1c-2[nH]c2ccccc12
inactive: T-47D breast 37.2% | BT-549 breast 49.9% | MDA-MB-435 melanoma 88.6% | SW-620 colon 80.9% | MCF7 breast 43% | HCT-116 colon 48.7% | HCC-2998 colon 64.9% | KM12 colon 80.9% | MDA-MB-468 breast 47.9%

CN(C)c1ccnc(CNCCSC2(c3ccccc3)c3ccccc3C=Cc3ccccc32)c1
active: T-47D breast -32% | BT-549 breast -47.1% | MDA-MB-435 melanoma -86.3% | SW-620 colon -76.1% | MCF7 breast -75.8% | HCT-116 colon -38.8% | HCC-2998 colon -77.3% | KM12 colon -61% | MDA-MB-468 breast -55.3%

Cn1cc(-c2cc(N)n3nc(-c4cn(C)c5ncccc45)cc3n2)c2cccnc21
active: HCC-2998 colon -55.5%
inactive: T-47D breast 89% | BT-549 breast 62.5% | MDA-MB-435 melanoma 92.9% | SW-620 colon 71.7% | HCT-116 colon 62.7% | KM12 colon 87.8% | MDA-MB-468 breast 45%

COc1ccc2c(c1)c(-c1cc3nc(-c4cn(C)c5ncc(Br)cc45)cc(N)n3n1)cn2C
active: T-47D breast -60.3% | BT-549 breast -78.5% | MDA-MB-435 melanoma -67.3% | SW-620 colon -64.1% | HCT-116 colon -100% | HCC-2998 colon -94.3% | KM12 colon -61% | MDA-MB-468 breast -81.4%

COc1ccc(-c2ccnc(SCc3cc4ccccc4[nH]c3=O)n2)cc1OC
inactive: MDA-MB-435 melanoma 14.8% | SW-620 colon 48.8% | KM12 colon 33.7%
active: T-47D breast -5.29% | BT-549 breast -58.3% | HCT-116 colon 2.06% | HCC-2998 colon 5.44% | MDA-MB-468 breast -8.96%

CCCCSc1nc(Nc2ccc(S(N)(=O)=O)cc2)c(C#N)c(-c2cc(OC)c(OC)c(OC)c2)n1
inactive: T-47D breast 15.2% | BT-549 breast 44.3% | MDA-MB-435 melanoma 33% | SW-620 colon 48.6% | HCT-116 colon 21.8% | HCC-2998 colon 65% | KM12 colon 26.6% | MDA-MB-468 breast 61.2%

CCCSc1nc(Nc2ccc(S(N)(=O)=O)cc2)c(C#N)c(-c2ccc(Cl)cc2)n1
inactive: T-47D breast 86.5% | BT-549 breast 77.7% | MDA-MB-435 melanoma 48% | SW-620 colon 37.6% | KM12 colon 41.7% | MDA-MB-468 breast 17.3%
active: HCT-116 colon -67.1% | HCC-2998 colon 8.65%

C=C1CC[C@@H]2[C@]3(C)COC(c4cn[nH]c4-c4ccc(F)cc4)O[C@@H]3CC[C@@]2(C)[C@@H]1C/C=C1/C(=O)OCC1O (stereo not given in full)
active: BT-549 breast -93.4% | MDA-MB-435 melanoma -62.2% | SW-620 colon -60.7% | HCT-116 colon -88.9% | HCC-2998 colon -95.3% | KM12 colon -44.3% | MDA-MB-468 breast -82.4%
inactive: T-47D breast 11.6%
